# From the supplement of paper PMC10338343
# ± gives the standard deviation.
# System: EfPiwi piRISC loaded with piRNA #1 (26 nt)
# Assay: pre-steady-state target cleavage rate (min^-1); auxiliary factor: 500 nM Ephydatia muelleri Gtsf1; guide: piRNA #1 5'p-UGAGGUAGUAGGUUGUAUAGUAUCCA; MIWI and MILI are mouse PIWI proteins and EfPiwi is from a freshwater sponge; tags in brackets are library labels; higher = faster piRNA-guided slicing of the target
# Experimental: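 Cleave-'n-Seq: a library of target RNAs (target site in constant flanks) at […] was incubated with 1 nM active freshwater sponge Ephydatia fluviatilis Piwi piRISC (synthetic 5'-monophosphorylated piRNA guide) with or without 500 nM EmGtsf1 at 33 °C for 1 min to 16 h. Uncleaved targets were sequenced and the pooled three trials fitted to a burst-and-steady-state model to give the pre-steady-state cleavage rate (min^-1). Sequence is the target site only. Fits with R² ≤ 0 are excluded.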
row,Sequence,pre-steady-state target cleavage rate
1,GGAGACCUAUGAUUACAACCUACUACCUCA [g2:g17:cont:t1A],0.00451 ± 0.0032
2,GGAGAGGAUACUAUACAACCUUCUACGUCA,0.00356 ± 0.0021
3,GGAGACCUAACUAUACAAACCUACUACCUCA,0.00462 ± 0.0028
4,GGAGACGAUACUAUACAACCUAUUACCUCA,0.0146 ± 0.0053
5,GGAGACCAUACUAUACUACCUACUACCUCA,0.00859 ± 0.0036
6,GGAGACCUUACUAUACGACCUACUACCUCA,0.016 ± 0.0076
7,GGAGUGGAUACUAUACAACCAACUAGCUCA,0.00337 ± 0.0015
8,GGAGACCUAAGUAUACAACCUACUACCUCA,0.00697 ± 0.0037
9,GGAGACGAUACUAUACACCUACUACCUCA,0.0134 ± 0.0055
10,GGAGACCUAUGAUAUCAACCUACUUCCACA,< 0.0001
11,GGAGACCAUACUAUACAACCUACACCUCA,0.00776 ± 0.0044
12,GGAGACGAUUCUAUACAACGUACUACCUCA,0.00356 ± 0.0021
13,GGAGACGAUACUAUAGAACCUACUACCUGA,0.00292 ± 0.0011
14,GGAGUGGAUACUAUUCAACCUACUACCUCA,0.0119 ± 0.0052
15,GGAGACGAUACUAUACAACCUACUACCGUCA,0.00873 ± 0.0037
16,GGAGACCAUUCAAUACAACCUACUACCUCA,0.0119 ± 0.0054
17,GGAGACCAUUCUAUACAACCUAGUACCUCA,0.00433 ± 0.0024
18,GGAGAGGAUACUUUACAACCUACUACCUGA,0.00329 ± 0.0017
19,GGAGACGUUACUAUACAACCUACUACGUCA,0.00396 ± 0.0018
20,GGAGACGAUAGAUUACAACCUACUACCUCA,0.00662 ± 0.0047

row,Sequence,pre-steady-state target cleavage rate
1,GGAGUGGAUACUAUACAACCUACUACAUCA,0.00707 ± 0.0031
2,GGAGAGGAUACUAUUCAAGCUACUACCUCA,0.00323 ± 0.002
3,GGAGACGAUACUAUACAACGUACUACGUCA,0.00379 ± 0.0014
4,GGAGACGAUACUAUACAACGUAGUACCUCA,0.00274 ± 0.0012
5,GGAGUCGAUACUAUACAACCUACUACCACA,0.0037 ± 0.0015
6,GGAGACCUAACUAUACACCCUACUACCUCA,0.00682 ± 0.0033
7,GGAGACGAUACUAAACAACGUACUACCUCA,0.00192 ± 0.0019
8,GGAGUGGAUACUAUACAACCUUGAACCUCA,0.00462 ± 0.0029
9,GGAGUGGAUACUAUACACACCUACUACCUCA,0.0105 ± 0.005
10,GGAGACGAUACUAUACAACCUACAACGUCA,0.00349 ± 0.0012
11,GGAGACCAUACUAUACAACCUACUACCUUCA,0.0679 ± 0.02
12,GGAGUGGAUACUAUUCAACCAACUACCUCA,0.00404 ± 0.0021
13,GGAGUGGAUACUAUACAACCUACUACCUAA,0.151 ± 0.054
14,GGAGAGCAUACAAUACAACCUACUACCUCA,0.00861 ± 0.0046
15,GGAGAGGUUACUAUACAACCUACUACCACA,0.00331 ± 0.0014
16,GGAGACCUUACUAUACAACCUAGUACCUGA,0.00509 ± 0.0037
17,GGAGACGAUACUAUACAACCUACAACCUGA,0.00441 ± 0.0022
18,GGAGAGGUUACUAUACAACCUACUACCUGA,0.00474 ± 0.0019
19,GGAGACCUAACUAUACAACCUACUACCUUCA,0.0285 ± 0.011
20,GGAGUGGAUACUAUUCAACCUACUACCACA,0.00327 ± 0.0022
